Screening results from PubChem BioAssay.
C diff HTS: inhibitors of Clostridium difficile growth. Clostridium difficile clinical isolate growth, OD600, 24 h; active compounds read low. growth activity, negative = inhibition, % at 16 µg/mL (by protocol). actives 0.25% (n = 86,000);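 active = mean growth activity at or below -80% and every replicate also at or below -80%; inconclusive = mean at or below -80% but some replicate above -80%; inactive = mean growth activity above -80%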;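 note: 0% = DMSO wells and -100% = levofloxacin 16 µg/mL wells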
Pf Dd2 inh: P. falciparum Dd2 growth inhibition | SYBR Green, 72 h; active compounds read low | activity change, % at 10 µM | actives 2.3% (n = 94,000); in the data active = activity change below about -80%; inconclusive = no clear call, values can overlap the other calls
T cruzi growth-1: inhibitors of T. cruzi proliferation | actives 5.9% (n = 77,000) | inhibition, % at 8.34 µM | T. cruzi beta-gal in NIH3T3, GalScreen luminescence, 90 h | AID 624255;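 active = mean inhibition above about 93%, with at least 55% of replicates each passing it, limit read from the data, passing the limit was not always enough; inconclusive = only one of those two conditions holds; inactive = neither condition holds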
T cruzi growth-2: inhibitors of T. cruzi proliferation; shares compounds with T cruzi growth-1; T. cruzi beta-gal in NIH3T3, GalScreen luminescence, 90 h; inhibition, % at 8.35 µM; actives 72% (n = 5,600);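 active = mean replicate inhibition above about 95% and at least 55% of replicates individually reaching it, limit read from the data; inconclusive = only one of the two criteria is met; inactive = neither criterion is met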
T cruzi growth-3: inhibitors of T. cruzi proliferation; actives 21% (n = 5,600); shares compounds with T cruzi growth-1; inhibition, % at 2.09 µM; T. cruzi beta-gal in NIH3T3, GalScreen luminescence, 90 h;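 active = mean inhibition above about 95%, with at least 55% of replicates also reaching it, limit read from the data; inconclusive = meets just one of the two conditions; inactive = meets neither condition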;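 note: plate controls were neutral control median for no effect and positive control median for full effect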
NIH3T3 tox: cytotoxicity in mouse NIH/3T3 fibroblasts; NIH/3T3 viability, CellTiter-Glo ATP luminescence, 90 h; shares compounds with T cruzi growth-1; cytotoxicity (signal decrease), % at 8.35 µM; actives 14% (n = 5,600);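 active = mean signal decrease across replicates above about 35% based on untreated-well scatter, with enough replicates individually passing, limit read from the data; inconclusive = no rule stated though some were filed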;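 note: 0% = median of neutral control wells and 100% = median of positive control wells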
NIH3T3 tox 2: NIH/3T3 (mouse) viability loss; shares compounds with T cruzi growth-1; NIH/3T3 viability, CellTiter-Glo ATP luminescence, 90 h; inhibition, % at 24.9 µM; actives 56% (n = 5,600);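 active = mean loss of cell viability signal at or above a set limit, and enough replicates individually reaching it; inconclusive = meets only the mean limit or only the replicate share; inactive = meets neither condition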;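 note: 0% = median of neutral control wells and 100% = median of positive control wells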
* hit, by the source's call; u = inconclusive; x = no result shown. Most compounds without a hit are left out; they make up all but 6.7% or so of the library.

SMILES	C diff HTS	Pf Dd2 inh	T cruzi growth-1	T cruzi growth-2	T cruzi growth-3	NIH3T3 tox	NIH3T3 tox 2
COc1cccc(CN2CC3(CN(CC4CC4)C3)c3c([nH]c4cc(OC)ccc34)[C@H]2CO)c1	4	u	x	x	x	x	x
CN(C)CCCNC(=O)C[C@H]1CC[C@H](NS(=O)(=O)c2ccccc2)[C@H](CO)O1	-4	-11	-58	x	x	x	x
CCN(C[C@H]1[C@H](c2ccccc2)[C@@H](CO)N1C(C)=O)C(=O)c1cccc(F)c1	-7	-1	103*	-12	-5	-6	-7
C[C@@H](NC(=O)C[C@H]1CC[C@H]2[C@@H](COC[C@H](O)CN2Cc2ccc(C(F)(F)F)cc2)O1)c1ccccc1	2	4	73	x	x	x	x
C[C@@H]1CN([C@@H](C)CO)C(=O)c2ccccc2-c2ccccc2CO[C@H]1CN(C)Cc1ccncc1	1	9	81	x	x	x	x
C[C@H](CO)N1C[C@H](C)[C@H](CN(C)Cc2ccc(Oc3ccccc3)cc2)Oc2ccc(NC(=O)Cc3cn(C)c4ccccc34)cc2CC1=O	9	-83*	36	x	x	x	x
C[C@@H]1CCCCO[C@@H](CN(C)Cc2ccc(Cl)c(Cl)c2)[C@H](C)CN([C@H](C)CO)C(=O)c2cc(NC(=O)NC3CCCCC3)ccc2O1	-6	u	34	x	x	x	x
C[C@@H]1CCCCO[C@@H](CN(C)Cc2ccccc2)[C@H](C)CN([C@@H](C)CO)C(=O)c2cc(NS(=O)(=O)c3ccc(Cl)cc3)ccc2O1	-3	-19	110*	102*	57	17	100*
C[C@H](CO)N1C[C@H](C)[C@H](CN(C)Cc2ccc(C(F)(F)F)cc2)Oc2ccc(NC(=O)CCCN(C)C)cc2C1=O	4	12	59	x	x	x	x
C[C@H]1CCCCO[C@@H](CN(C)Cc2ccc(C(F)(F)F)cc2)[C@@H](C)CN([C@@H](C)CO)C(=O)c2cc(NC(=O)Nc3ccc4c(c3)OCO4)ccc2O1	x	-54	88	x	x	x	x
Cc1ccc(S(=O)(=O)N(C)C[C@@H]2OCCCC[C@H](C)Oc3ccc(NC(=O)Nc4ccc(C(F)(F)F)cc4)cc3C(=O)N([C@@H](C)CO)C[C@H]2C)cc1	-1	-61	x	x	x	x	x
C[C@H](CO)N1C[C@H](C)[C@H](CN(C)Cc2ccc(-c3ccccc3)cc2)Oc2cc(C#CC(C)(C)O)ccc2S1(=O)=O	17	-54	122*	92	116*	51*	104*
COc1ccc(NC(=O)Nc2ccc3c(c2)C(=O)N([C@@H](C)CO)C[C@H](C)[C@@H](CN(C)Cc2ccccc2)OCCCC[C@@H](C)O3)cc1	9	-75	69	x	x	x	x
COc1ccc(S(=O)(=O)N(C)C[C@@H]2Oc3c(NC(=O)CCCCCC(=O)Nc4ccccc4N)cccc3C(=O)N([C@H](C)CO)C[C@H]2C)cc1	13	-80	x	x	x	x	x
C[C@H]1CN([C@@H](C)CO)C(=O)c2cccc(NC(=O)c3nc4ccccc4s3)c2O[C@@H]1CN(C)C(=O)NC1CCCCC1	x	-29	-164	x	x	x	x
O=C(C[C@@H]1C[C@@H]2c3cc(NS(=O)(=O)c4ccc(F)cc4)ccc3O[C@@H]2[C@H](CO)O1)NCc1ccc(Oc2ccccc2)cc1	-1	-59	105*	100*	-20	4	11
COc1ccc(CN(C)C[C@@H]2Oc3ccc(NS(=O)(=O)c4ccc(Cl)cc4)cc3CC(=O)N([C@H](C)CO)C[C@H]2C)cc1	-17	-9	101*	113*	84	-2	-8
COc1ccc2c3c(n(C)c2c1)[C@H](CO)N(C(C)=O)CC31CN(Cc2cccnc2)C1	x	16	x	x	x	x	x
C[C@@H]1CN([C@@H](C)CO)C(=O)c2cc(C#CCN(C)C)cnc2O[C@@H]1CN(C)Cc1ccncc1	5	42	-7	x	x	x	x
CC(C)NC(=O)N1[C@H](CO)[C@H]2c3ccccc3N(C(=O)Nc3ccc(Cl)cc3)C[C@H]21	-3	13	-2	x	x	x	x
CN1c2ccc(-c3cccc(F)c3)cc2[C@H]2[C@H](CCN2C(=O)C2CCC2)[C@H]1CO	60	-4	x	x	x	x	x
O=C(Nc1cccc(F)c1)N[C@@H]1CC[C@H](CCNS(=O)(=O)c2cccc(Cl)c2)O[C@@H]1CO	x	-20	153*	18	8	-1	1
C[C@H]1CCCCO[C@H](CN(C)C(=O)Nc2ccc(F)cc2)[C@@H](C)CN([C@@H](C)CO)C(=O)c2cc(N(C)C)ccc2O1	-8	-44	32	x	x	x	x
